# Measurements: PubChem BioAssay AID504333 (National Center for Advancing Translational Sciences (NCATS), 2011)
# The whole screen tested about 360,000 compounds, of which about 16,000 (4.4%) were called active. About 9% were inconclusive and are not listed. This is one part of a sample in which actives are shown more often than they occur. The call rests on the fitted dose curve; in most records, active means well fitted inhibition curve with a large enough effect; inconclusive means small, poorly fitted or top-dose-only effect; inactive means no such curve, though single readings can be large or run the other way.
# Target: Bromodomain adjacent to zinc finger domain protein 2B (Homo sapiens) (UniProt Q9UIF8)
# Assay: qHTS Assay for Inhibitors of BAZ2B; further: nearly all actives have a fitted effect of over 60% in size
# Details: AlphaScreen BAZ2B-H3K14Ac peptide displacement; series mostly up to 114 µM; activity change, negative = inhibition: at the top concentration
# In short: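 BAZ2B (50 nM) with biotin-H3(5-23)K14Ac peptide (50 nM) in PBS pH 7.4, 0.01% Tween-20, preformed 30 min, then compound 30 min at room temperature; top concentration 110uM. AlphaScreen streptavidin donor/nickel chelate acceptor beads (10 ug/mL final), 20 min dark, signal read.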
# On the % scale 0 is the no-effect control and ±100 the full control effect; potency means the concentration at half of the fitted maximal effect.
# Sequence of Bromodomain adjacent to zinc finger domain protein 2B (Homo sapiens) (Q9UIF8 whole entry, looked up, the tested form may be a part): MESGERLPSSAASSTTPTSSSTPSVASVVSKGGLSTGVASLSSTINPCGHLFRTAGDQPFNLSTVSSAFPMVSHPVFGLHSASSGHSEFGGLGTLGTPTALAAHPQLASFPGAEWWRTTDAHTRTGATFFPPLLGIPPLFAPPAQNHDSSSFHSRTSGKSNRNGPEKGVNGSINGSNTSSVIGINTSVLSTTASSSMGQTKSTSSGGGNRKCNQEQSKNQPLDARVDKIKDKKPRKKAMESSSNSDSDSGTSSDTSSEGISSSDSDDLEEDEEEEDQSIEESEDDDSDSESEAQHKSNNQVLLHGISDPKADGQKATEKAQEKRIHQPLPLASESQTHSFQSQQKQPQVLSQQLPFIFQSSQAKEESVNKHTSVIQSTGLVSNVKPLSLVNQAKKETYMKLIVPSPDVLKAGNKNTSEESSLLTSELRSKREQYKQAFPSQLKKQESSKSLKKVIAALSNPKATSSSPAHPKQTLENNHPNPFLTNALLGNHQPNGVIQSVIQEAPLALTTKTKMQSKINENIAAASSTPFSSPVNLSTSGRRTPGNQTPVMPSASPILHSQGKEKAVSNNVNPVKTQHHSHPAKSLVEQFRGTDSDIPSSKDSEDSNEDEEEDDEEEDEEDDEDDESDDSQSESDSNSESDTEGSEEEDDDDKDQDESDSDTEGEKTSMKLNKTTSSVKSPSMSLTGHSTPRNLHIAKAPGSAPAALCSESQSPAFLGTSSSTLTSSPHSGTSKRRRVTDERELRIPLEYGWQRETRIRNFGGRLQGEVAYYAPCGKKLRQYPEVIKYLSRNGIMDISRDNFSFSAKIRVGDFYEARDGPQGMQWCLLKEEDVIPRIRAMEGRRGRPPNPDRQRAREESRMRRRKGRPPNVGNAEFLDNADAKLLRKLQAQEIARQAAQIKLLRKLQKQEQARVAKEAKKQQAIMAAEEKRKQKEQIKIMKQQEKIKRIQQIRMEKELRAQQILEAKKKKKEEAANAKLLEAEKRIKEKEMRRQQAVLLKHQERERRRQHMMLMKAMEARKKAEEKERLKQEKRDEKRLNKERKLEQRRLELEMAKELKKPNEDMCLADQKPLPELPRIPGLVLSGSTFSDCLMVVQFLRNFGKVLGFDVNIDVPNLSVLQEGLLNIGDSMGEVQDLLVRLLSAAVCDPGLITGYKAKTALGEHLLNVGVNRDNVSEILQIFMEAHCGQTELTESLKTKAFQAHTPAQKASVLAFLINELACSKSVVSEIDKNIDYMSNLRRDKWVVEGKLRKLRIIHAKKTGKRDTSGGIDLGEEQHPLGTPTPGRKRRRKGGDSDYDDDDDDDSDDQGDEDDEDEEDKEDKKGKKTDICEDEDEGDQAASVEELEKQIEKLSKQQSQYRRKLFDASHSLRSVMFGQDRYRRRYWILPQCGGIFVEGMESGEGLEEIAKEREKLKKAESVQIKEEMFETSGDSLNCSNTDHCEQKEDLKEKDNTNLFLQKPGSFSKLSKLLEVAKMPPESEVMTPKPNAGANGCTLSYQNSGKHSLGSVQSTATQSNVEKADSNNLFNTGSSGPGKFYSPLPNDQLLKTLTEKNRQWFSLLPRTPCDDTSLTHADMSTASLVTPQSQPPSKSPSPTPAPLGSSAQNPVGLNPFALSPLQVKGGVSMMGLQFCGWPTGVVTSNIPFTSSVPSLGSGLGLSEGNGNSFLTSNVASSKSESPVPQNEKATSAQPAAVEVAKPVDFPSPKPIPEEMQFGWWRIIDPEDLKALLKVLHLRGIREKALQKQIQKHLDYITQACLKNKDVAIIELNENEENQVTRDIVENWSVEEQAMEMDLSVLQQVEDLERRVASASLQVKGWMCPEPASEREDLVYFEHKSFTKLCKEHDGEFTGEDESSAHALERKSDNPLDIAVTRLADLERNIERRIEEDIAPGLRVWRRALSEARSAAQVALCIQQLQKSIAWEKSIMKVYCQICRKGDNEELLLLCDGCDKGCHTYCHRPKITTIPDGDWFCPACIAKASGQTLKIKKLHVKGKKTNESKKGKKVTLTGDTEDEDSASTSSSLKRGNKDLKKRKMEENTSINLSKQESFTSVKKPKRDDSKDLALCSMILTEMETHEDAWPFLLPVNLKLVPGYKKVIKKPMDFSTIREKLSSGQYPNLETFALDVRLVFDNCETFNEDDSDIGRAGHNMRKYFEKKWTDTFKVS
SMILES,"activity change, negative = inhibition",Potency
O=C(Nc1ccccc1-c1ccccc1)c1ccccc1[N+](=O)[O-],-5.53% (inactive),
Cc1ccc(N/C=C/C(=O)c2ccccc2)cc1C,-4.96% (inactive),
O=C1N/C(=C/c2cccn2-c2ccccc2)C(=O)N1c1cccc(Cl)c1,-0.902% (inactive),
CC(C)c1ccc(Nc2nnc(SCC(=O)c3nnc(-c4ccccc4)o3)s2)cc1,,35.5 µM (active)
Cc1ccc(Cn2c(CCCNC(=O)C3CCCCC3)nc3ccccc32)cc1,-12.3% (inactive),
Nc1ccc(-c2nnc(-c3ccccc3)o2)cc1,17% (inactive),
O=C(Cc1ccc(Cl)cc1)NCC(c1cccs1)S(=O)(=O)c1ccc(Cl)cc1 (centres undefined),9.96% (inactive),
CC(=O)c1nn(-c2ccc(OC(F)(F)F)cc2)nc1Nc1ccccc1,-1.58% (inactive),
O=C(c1ccc2ccccc2n1)N1CCN(c2ccccc2Cl)CC1,,50.1 µM (active)
COCCN1C(=O)N[C@@H](c2ccccc2)C(C(=O)OC)=C1C,-4.69% (inactive),
Cc1cc(C)c2nc(-c3ccco3)cc(C(=O)O)c2c1,,39.8 µM (active)
S=C(NCCc1ccccc1)Nc1ccccc1,-12.7% (inactive),
Cc1cc(-c2ccccc2)n2nc(-c3ccccc3)cc2n1,323% (inactive),
COc1ccccc1OCCNCC(O)COc1cccc2[nH]c3ccccc3c12 (centres undefined),,39.8 µM (active)
COc1ccc(C)cc1NC(=O)NCc1ccccn1,-14.3% (inactive),
CSc1nc(-c2ccccc2Cl)nc2c1Cc1c(CO)cnc(C)c1O2,-8.33% (inactive),
O=C(CC(c1cccs1)N1Cc2ccccc2C1=O)Nc1ccc(F)cc1F (centres undefined),-5.59% (inactive),
Cc1ccc(NC2=NC(c3ccccc3)n3c(nc(C)cc3=O)N2)cc1 (centres undefined),12.2% (inactive),
CC(=O)c1cc(C#N)c(SCC(=O)C(C)(C)C)nc1C,-24.6% (inactive),
COC(=O)c1ccccc1NC(=O)c1ccc2c(=O)n3c(nc2c1)CCCCC3,0.816% (inactive),
Cc1ccc(OCCCCN2CCCCC2)c(Br)c1,,50.1 µM (active)
CC1=NN(Cc2ccccc2)C(=O)/C1=C/c1ccc(N(C)C)cc1,,2 µM (active)
Cc1ccc(Cl)cc1NC(=O)COC(=O)CC(C)(C)C,-1.46% (inactive),
C#CCOCCOCCOCCNc1nc(N2CCN(C(=O)C(Cc3ccc(O)cc3)n3cc(C(N)CC(C)C)nn3)CC2)nc(N2CCN(C(=O)C(Cc3ccc(O)cc3)n3cc(C(N)C(C)CC)nn3)CC2)n1 (centres undefined),,56.2 µM (active)
C(=N\Nc1ccc2ccccc2n1)/c1ccc2c(c1)OCO2,,50.1 µM (active)
COc1ccccc1CN1CCN(Cc2cc(OC)c(OC)cc2OC)CC1,,50.1 µM (active)

SMILES,"activity change, negative = inhibition",Potency
COc1cc(/C=N/NC(=O)c2ccoc2C)ccc1OCCN1CCCCC1,-8.24% (inactive),
CCOc1ccccc1NC(=O)Cn1c2ncccc2c(=O)n1-c1ccc(C)c(C)c1,5.16% (inactive),
Cc1cccc(Cc2c(C)nc3nc(SCc4ccccc4Cl)nn3c2C)c1,10.9% (inactive),
COc1ccc(Cc2nc3ccc(C(=O)NCc4ccc(OC)cc4OC)cc3o2)cc1,-18.2% (inactive),
O=C(NCCc1ccco1)c1nn(Cc2ccccc2)c(=O)c2ccccc12,,50.1 µM (active)
COc1ccc(OCC(O)CNC(=O)Nc2ccc(Cl)cc2)cc1 (centres undefined),-5.34% (inactive),
CCCCc1nc2ccccc2c(NC(=O)CN2CCN(C)CC2)c1CCC,,50.1 µM (active)
CCc1ccc(CNC(=O)c2ccc(CS(=O)c3ccc(Br)cc3)o2)cc1 (centres undefined),0.453% (inactive),
COc1ccc(-c2csc(Nc3ccc(O)cc3)n2)cc1,,35.5 µM (active)
O=C(NCc1ccccc1)c1ccc2c(c1)nc1n2CCCCC1,7.55% (inactive),
Cc1ccc(CNC(=O)CSC2=Nc3ccccc3C3=NC(C)C(=O)N23)cc1 (centres undefined),-9.55% (inactive),
Cc1ccc(S(=O)(=O)N(CC(=O)Nc2ccc(Cl)cc2Cl)c2ccccc2C)cc1,-13.1% (inactive),
COc1cc(Cl)c(C)cc1NC(=O)CCc1nc2cccnc2n1Cc1cccs1,-18% (inactive),
Cc1ccccc1NC(=O)CN1C(=O)C(C)(C)c2ccccc21,5.06% (inactive),
COc1ccc(NC(=O)c2sc(N)nc2-c2ccccc2)cc1,-2.58% (inactive),
CCOc1ccc(CCNC(=O)c2c(C)oc3ncn(C)c(=O)c23)cc1,16.3% [at 57.1 µM] (inactive),
COc1cc(OC)cc(C(=O)Nc2cc3nn(-c4ccccc4)nc3cc2Cl)c1,-6.64% (inactive),
O=C(c1cc(C(=O)N2CCN(c3ccc(F)cc3)CC2)cc([N+](=O)[O-])c1)N1CCN(c2ccc(F)cc2)CC1,-32.9% (inactive),
COc1cccc(OC)c1C(=O)NC(=S)NCc1ccco1,,79.4 µM (active)
CCN(CC)c1ccc(/C=N/Nc2nc(C)cc(C)n2)c(O)c1,,25.1 µM (active)
c1ccc2c(CSCc3nc4ccccc4[nH]3)cccc2c1,-34% (inactive),
COc1ccccc1C1=Nc2cccc3cccc(c23)N1,,39.8 µM (active)
Brc1ccc(OCCn2ccnc2)cc1,-4.22% (inactive),
CC1CCN(c2ccc([N+](=O)[O-])cc2C(N)=O)CC1,-19.3% (inactive),
COc1ccc(CCNc2ncnc3c2cnn3-c2ccc(C)cc2)cc1,0.308% (inactive),
C#CCOc1ccc(C2CC(=O)Nc3c2c(C)nn3-c2nc(C)cc(C)n2)cc1 (centres undefined),-37.9% (inactive),

SMILES,"activity change, negative = inhibition",Potency
CCOc1ccc(CCNC(=O)c2ccc3c(c2)sc2nc(-c4ccc(F)cc4)cn23)cc1OCC,3.83% (inactive),
O=C(CNC(=O)c1ccc(F)cc1)c1ccccc1,11.6% (inactive),
FC(F)(F)c1nc2ccccc2nc1N/N=C/c1ccc(Cl)cc1,-34.1% (inactive),
CC(=O)N(C1=C(Cl)C(=O)c2ccccc2C1=O)c1ccc(C(=O)O)cc1,,28.2 µM (active)
CCOC(=O)c1cc2c(=O)n3ccccc3nc2n(CC2CCCO2)c1=NC(=O)c1ccccc1Br (centres undefined),5.77% (inactive),
N#Cc1ccc(Oc2cc(C(F)(F)F)nc(-c3ccccn3)n2)cc1,-6.1% (inactive),
Cc1ccc(CNC(=O)c2c(O)nc3c(C)cccn3c2=O)cc1,0.0746% (inactive),
CCCNC(=O)c1ccc(Cn2c(SCC(N)=O)nc3ccccc3c2=O)cc1,0.549% (inactive),
O=C(c1ccc2c(c1)N(Cc1ccc(Cl)cc1)C(=O)c1ccccc1S2(=O)=O)N1CCCCC1,-21% (inactive),
O=C(C1CCN(Cc2ccc(Cl)cc2)CC1)N1CCN(Cc2ccc3c(c2)OCO3)CC1,,50.1 µM (active)
COc1ccc(NC(=O)CN(C)C(=O)c2cc(-c3ccc(C)o3)nc3ccccc23)cc1,-4.4% (inactive),
Cc1ccc(Cc2nc3ccccc3nc2SCC(=O)Nc2cccc(C(F)(F)F)c2)cc1,-2.14% (inactive),
Cc1ccc(O)c(NC(=O)CCS(=O)(=O)c2nc(-c3ccc4c(c3)OCO4)cc(C(F)(F)F)n2)c1,-27% (inactive),
CCOc1cc(C(=O)O)ccc1OCCOc1ccccc1,-16.1% (inactive),
CCOc1ccccc1N(CC)C(=O)Nc1cn(C)c(=O)c2ccccc12,6.05% (inactive),
O=C(Nc1cc(Cl)cc(Cl)c1)c1ccc2c(c1)N(Cc1cccc(Cl)c1)C(=O)c1ccccc1S2=O (centres undefined),3.3% (inactive),
O=C(C1COc2ccccc2O1)N(Cc1cccnc1)c1nc2c(F)cc(F)cc2s1 (centres undefined),-11% (inactive),
Cc1nc2c(-c3ccccc3)c(C)nn2c(C)c1CCC(=O)NCCc1ccccc1,3.94% (inactive),
CC1CCC2CCCCC2N1C(=O)c1cc([N+](=O)[O-])cc([N+](=O)[O-])c1 (centres undefined),,50.1 µM (active)
Cc1ccc(-c2nn3c(=O)cc(CN4CCN(C(=O)Nc5cccc(C(F)(F)F)c5)CC4)nc3s2)cc1,-22.9% (inactive),
O=C(Nc1nnc(CCOCCOCCc2nnc(NC(=O)c3ccco3)s2)s1)c1ccco1,-25.7% (inactive),
CCOC(=O)c1cccc(NC(=O)c2cc(S(=O)(=O)N3CCCC(C)C3)cn2C)c1 (centres undefined),-18.7% (inactive),
COc1ccc2c3c(c(=O)oc2c1OCC(=O)C(C)(C)C)CCCC3,,79.4 µM (active)
Cc1ccc(Cl)cc1N(C)C(=O)C1CCCN(c2ncnc3onc(-c4ccc(F)cc4)c23)C1 (centres undefined),3.17% [at 57.1 µM] (inactive),
Cc1ccsc1/C=N/Nc1ccc(Cl)nn1,-32.3% (inactive),
Cc1ccc(S(=O)(=O)N2[C@@H](c3ccccc3F)C(C(=O)O)=CC[C@H]2c2ccc(Cl)cc2)cc1,-5.93% (inactive),

SMILES,"activity change, negative = inhibition",Potency
COCC(C)NS(=O)(=O)c1ccc(N2CCCCS2(=O)=O)cc1 (centres undefined),-12.2% (inactive),
Nc1ccc2nc3c(=O)[nH]c(=S)[nH]c3nc2c1,,31.6 µM (active)
COc1ccc(C(=O)Nc2cccc(C(=O)OCc3cc(=O)n4c5c(sc4n3)CCCC5)c2)cc1,-3.18% (inactive),
COc1ccc(C(=O)/C=C/c2cccnc2)c(OC)c1,2.6% (inactive),
O=C(Nc1nc2c(s1)CCCC2)c1ccccc1F,-17.9% (inactive),
COc1ccc(OC)c(-c2nc(C(N)=O)c3c(n2)n(-c2ccc4c(c2)OCO4)c(=O)n3C)c1,-5.87% (inactive),
COc1ccc(CCNC(=S)N2CCN(S(=O)(=O)c3ccc(Cl)cc3)CC2)cc1,-22.3% (inactive),
COc1ccc(NC(=O)C(=O)NCc2ccco2)cc1,3.4% (inactive),
CCOC(=O)c1c(C)[nH]c(C)c1S(=O)(=O)N1CCCC(C(=O)NCc2ccccc2Cl)C1 (centres undefined),-21.1% (inactive),
COc1cc(/C=C/C(=O)N2CCc3ccccc3C2)cc(OC)c1OC,-6.42% (inactive),
COc1ccc(CCNC(=O)c2nn(C)c3c2CSc2ccccc2-3)cc1OC,-28.5% (inactive),
COc1cccc(C(=O)Nc2ccc3oc(-c4ccc5ccccc5c4)nc3c2)c1,-8.57% (inactive),
Cc1ccc(C)c(Cn2c(C(=O)O)c(CNCc3cccs3)c3ccccc32)c1,-15.7% (inactive),
O=C(NC(=S)Nc1ccccc1C(=O)O)c1ccc(-c2ccc(Br)cc2)o1,,44.7 µM (active)
CCC(C)NC(=O)CSC1=Nc2ccccc2C2=NC(CCC(=O)NCc3ccco3)C(=O)N12 (centres undefined),-4.77% (inactive),
COc1ccc(CNc2nc(-c3ccc(Cl)cc3)cc(C(F)(F)F)n2)cc1,146% (inactive),
Cc1ccccc1C(=O)NC(=S)Nc1ccc(N2CCN(C(=O)c3ccccc3)CC2)cc1,0.365% (inactive),
CCOC(=O)c1ccc(NC(=O)CCS(=O)(=O)c2ccc(C)cc2)cc1,6.69% [at 57.1 µM] (inactive),
CCCn1c(=N)c(C(=O)NCc2ccccc2)cc2c(=O)n3cccc(C)c3nc21,10.7% (inactive),
O=C(CN1C(=O)COc2ccc(S(=O)(=O)N3CCOCC3)cc21)N1CCN(c2cccc(Cl)c2)CC1,-21.7% (inactive),
Cc1cc(C)cc(N)c1,0.691% (inactive),
COCCNCCOCCOc1cccc(OC)c1,-19% (inactive),
COc1cccc(/C=N/Nc2ccc(Cl)nn2)c1,-10.6% (inactive),
Cc1ccc2onc(CC(=O)N3CCN(c4ccc(Cl)cc4)CC3)c2c1,-1.17% (inactive),
CCOCCc1nn2c(=O)cc(COC(=O)CNC(=O)c3ccc(C(C)(C)C)cc3)nc2s1,-6.71% (inactive),
COc1ccc(S(=O)(=O)c2c(Nc3ccc(C)cc3)sc(C(=O)c3ccc(C)cc3)c2N)cc1,-14.2% (inactive),
